Source: PubChem
IL1B secr inh: inflammasome signaling inhibition, IL-1 beta readout; THP-1 LPS/ATP IL-1B secretion, AlphaLISA, 16 h; active compounds read low; 360,000 compounds, 4.7% hits; AID 743279; activity change, % at 57.5 µM; in the data active = activity change below about -50%; inconclusive = mostly about -30% to -49%
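Secreted IL-1B measured by AlphaLISA bead assay after 16 h compound exposure of THP-1 cells; compounds (final up to 57.5 uM) added 1 h before LPS (250 ng/mL) and ATP (1.25 mM) stimulation; lower signal means less secretion.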
HT1080 IDH1KD tx: kills HT-1080 cells with IDH1 knockdown | HT-1080 IDH1 knockdown viability, ATP luminescence, 48 h | Potency, µM (top dose mostly 46.1 µM), actives largely listed as cytotoxic | 360,000 compounds, 2% hits | AID 686971
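In this qHTS, HT-1080 cells depleted of IDH1 are exposed for 48 h at 37 °C to compound titrations. Toxicity is scored from CellTiter-Glo luminescence, with DMSO as full viability and medium alone as none.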
DT40 TDP1 CPT: growth inhibition of DT40 Tdp1-/-;hTDP1 cells with camptothecin (screen for TDP1 inhibitors) | chicken DT40 Tdp1-/-;hTDP1 cells + 20 nM CPT, ATP luminescence, 48 h | Potency, µM (doses to about 46.2 µM), actives largely listed as inhibitors | 420,000 compounds, 12% hits | AID 686979; also: nearly all actives have a fitted effect of over 55% in size
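Chicken DT40 Tdp1-/- cells complemented with human TDP1, 400 cells/well, exposed to compounds plus 20 nM camptothecin for at least 48 h at 37 C; viability read as ATP content by CellTiter-Glo luminescence.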
ELG1 repair inh: inhibitors of ELG1-dependent DNA repair in HEK293T cells; HEK293T ELG1-luciferase reporter, luminescence, 16 h; DNA damage induced by 5-fluorouridine; Potency, µM (series often up to 46.1 µM), most hits filed as inhibitors; 330,000 compounds, 2.3% hits; also: nearly all actives have a fitted effect of over 55% in size
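Step one: seed 2,000 cells per well. Step two: pin-transfer compound or DMSO alongside 5-fluorouridine. Step three: incubate 16 hr, 37 °C, 5% CO2. Step four: add ONE-Glo, wait 30 min, read luminescence.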
TDP1 cell noCPT: qHTS for Inhibitors of human tyrosyl-DNA phosphodiesterase 1 (TDP1): qHTS in cells in absence of CPT. 420,000 compounds, 15% hits. DT40 Tdp1-/- hTDP1 cells, no CPT, ATP luminescence, 48 h. AID 686978, 2013. Potency, µM (highest dose often 46.2 µM), usual class: inhibitors; also: nearly all actives have a fitted effect of over 55% in size
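Compound effects on proliferation are scored in DT40 Tdp1-/-;hTDP1 cells in the absence of CPT. ATP levels (CellTiter-Glo luminescence) are recorded after a ≥48 hr, 37 °C incubation.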
HT1080-NT tox: kills 2HG-producing HT-1080-NT fibrosarcoma cells | AID 686970 | HT-1080-NT fibrosarcoma viability, CellTiter-Glo ATP luminescence, 48 h | 360,000 compounds, 1.6% hits | Potency, µM (doses to about 46.1 µM), usual class: cytotoxic;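 also: NT is the 2HG producing partner of a matched IDH1 knockdown line; nearly all actives have a fitted effect of over 55% in size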
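Read-out is CellTiter-Glo luminescence after 10 minutes at room temperature, following 48 hours' compound treatment of HT-1080-NT cells (750 cells/well, RPMI, 5% FBS, 37 degrees C).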
Each line names hits and unclear results; the compound was inactive in the other large screens. An excerpt weighted towards active compounds, which were near 19% of everything screened. Unless noted, calls follow the shape of the dose curve; as a rule, active = well fitted curve in the direction sought with a large enough effect; inconclusive = small, poorly fitted or top-dose-only effect, or another doubt; inactive = no such curve, though single readings can be large; an effect the other way counts as inactive or inconclusive.

CC(C)c1ccc(NC(=O)C(Cc2ccccc2)n2cccc2)cc1 (stereo not drawn)	DT40 TDP1 CPT 21µM, TDP1 cell noCPT 16µM (no result: IL1B secr inh, HT1080 IDH1KD tx, ELG1 repair inh, HT1080-NT tox)
COc1cc(/C=N/n2c(C)nc3ccccc3c2=O)cc(OC)c1O	none
Cc1ccc(S(=O)(=O)N2CCOCC2)cc1C(=O)NC(=S)N1CC(C)OC(C)C1 (stereo not drawn)	none
CSc1ccc(Cn2c(C)c(C(=O)NCc3cccc(C)c3)sc2=O)cc1	IL1B secr inh -65.2, HT1080 IDH1KD tx inconclusive, DT40 TDP1 CPT 23.1µM, TDP1 cell noCPT inconclusive (no result: ELG1 repair inh)
Nc1c(Cl)cc(C2=NCCn3nc4cc([N+](=O)[O-])ccc4c32)cc1Cl	DT40 TDP1 CPT inconclusive, ELG1 repair inh inconclusive, TDP1 cell noCPT 18.4µM
Cc1ccc(S(=O)(=O)N2Cc3ccccc3CC2C(=O)N(C)C)cc1 (stereo not drawn)	none (no result: ELG1 repair inh)
Cc1ccc2c(=O)cc(C(=O)Nc3cccc(Cl)c3C)oc2c1C	none (no result: IL1B secr inh, HT1080 IDH1KD tx, ELG1 repair inh, HT1080-NT tox)
O=C(O)CC(NC(=O)C(c1ccccc1)c1ccccc1)c1cccc([N+](=O)[O-])c1 (stereo not drawn)	none
CN1CCN(CCCNC(=O)c2ccc(/C=C3\Oc4ccccc4N(Cc4ccccc4F)C3=O)cc2)CC1	DT40 TDP1 CPT inconclusive, ELG1 repair inh inconclusive, TDP1 cell noCPT 20.6µM
CC(C)c1ccc(Nc2cc(C(=O)NC3CCCCC3)c3ccccc3n2)cc1	DT40 TDP1 CPT 10.3µM, TDP1 cell noCPT 20.6µM (no result: IL1B secr inh, HT1080 IDH1KD tx, ELG1 repair inh, HT1080-NT tox)
Cc1cc(=O)n2[nH]c(NCc3ccc(F)cc3)nc2n1	TDP1 cell noCPT inconclusive (no result: IL1B secr inh, HT1080 IDH1KD tx, ELG1 repair inh, HT1080-NT tox)
COc1ccc(-c2nc(CSCC(=O)NC3CCN(Cc4ccccc4)CC3)c(C)o2)cc1OC	DT40 TDP1 CPT inconclusive, ELG1 repair inh inconclusive, TDP1 cell noCPT inconclusive
O=C(CSc1nnc(CN2CCCCC2)n1-c1ccccc1)c1ccc2c(c1)OCO2	DT40 TDP1 CPT inconclusive, TDP1 cell noCPT 21µM
CCN1CCN(CCNC(=O)c2ccc(/C=C3\Sc4ccccc4N(Cc4ccccc4F)C3=O)cc2)CC1	HT1080 IDH1KD tx 20.6µM, DT40 TDP1 CPT inconclusive, TDP1 cell noCPT inconclusive, HT1080-NT tox 16.4µM
COc1ccccc1CN1C(=O)c2ccccc2C1C(=O)NC1CCC(C)CC1 (stereo not drawn)	none
CCCC(=O)N1CCCC(c2nc(-c3cccc(OC)c3)no2)C1 (stereo not drawn)	DT40 TDP1 CPT inconclusive, ELG1 repair inh inconclusive, TDP1 cell noCPT inconclusive
COc1ccc([C@H]2CC(=O)C[C@@H](CCn3cc(-c4ccc(F)cc4)nn3)O2)cc1	none (no result: ELG1 repair inh)
COc1cc(CN(CCN(C)C)Cc2ccccc2)ccc1OCc1ccccc1	IL1B secr inh -62.6, HT1080 IDH1KD tx 20.6µM, DT40 TDP1 CPT inconclusive, TDP1 cell noCPT 23.1µM, HT1080-NT tox 23.1µM
O=C(Nc1cccc(Cl)c1)Nc1nnc([C@H]2C[C@H](O)[C@@H](CO)O2)s1	TDP1 cell noCPT inconclusive (no result: ELG1 repair inh)
Nc1sc(-c2ccccc2)cc1C(=O)NCCc1c[nH]c2ccccc12	HT1080 IDH1KD tx inconclusive, DT40 TDP1 CPT 16.4µM, TDP1 cell noCPT 14.6µM, HT1080-NT tox inconclusive (no result: ELG1 repair inh)
CCOC(=O)c1c(-c2ccc(C)cc2)csc1NC(=O)C1CC=CCC1C(=O)O (stereo not drawn)	none
O=C(CSc1nncc(=O)[nH]1)NCc1ccccc1	HT1080 IDH1KD tx inconclusive, DT40 TDP1 CPT 21µM, TDP1 cell noCPT inconclusive
O=C(CCN1CCOCC1)c1ccc(Cl)cc1	DT40 TDP1 CPT 2.91µM, TDP1 cell noCPT 2.59µM
CC(=O)N1CCc2c(sc3c2c(=O)n(CCc2ccccc2)c(=O)n3CC(=O)Nc2ccc(C)c(F)c2)C1	DT40 TDP1 CPT 23µM, TDP1 cell noCPT inconclusive (no result: IL1B secr inh, HT1080 IDH1KD tx, ELG1 repair inh, HT1080-NT tox)
Cc1ccccc1S(=O)(=O)NC(=O)C1(C)CCN1C(=O)CC1CCCC1 (stereo not drawn)	HT1080 IDH1KD tx inconclusive (no result: ELG1 repair inh)
CC(O)C1CCC2C3CC[C@H]4CC(O)CCC4(C)C3CC3(OCCO3)C12C (stereo partly drawn)	TDP1 cell noCPT 20.6µM
